Screening results deposited in PubChem by National Center for Advancing Translational Sciences (NCATS).
Tau fibril ThT = tau fibrillization inhibition (ThT binding); P10636; recombinant tau K18 P301L, heparin-induced fibrillization, ThT fluorescence; Potency, µM (titrated, usually from 57.4 µM), for the others: top-dose activity, negative = inhibition, usual class: inhibitors; 270,000 compounds, 2.1% hits; further: potency means the concentration at half of the fitted maximal effect; nearly all actives have a fitted effect of over 55% in size
Target sequence (P10636 561-689 P618L limits assumed): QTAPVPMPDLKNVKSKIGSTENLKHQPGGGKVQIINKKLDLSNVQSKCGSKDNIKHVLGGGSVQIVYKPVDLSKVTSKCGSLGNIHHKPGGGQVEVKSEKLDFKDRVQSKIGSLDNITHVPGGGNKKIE
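Tau K18 P301L fragment (15 uM unlabeled plus 0.24 uM Alexa 594-labeled) in 100 mM sodium acetate pH 7 with compound, fibrillization induced by 20 uM heparin for 6 hr at 37 C. Thioflavin T (30 uM) added, fluorescence read after 1 hr (ex 450, em 510 nm).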
Tau FP inhib = tau fibrillization inhibition (FP) | P10636 | K18 P301L tau heparin fibrillization, Alexa594 FP, 6 h | Potency, µM (titrated, usually from 57.7 µM), inactives show at the top dose activity, negative = inhibition, actives largely listed as inhibitors | 280,000 compounds, 0.39% hits; further: potency means the concentration at half of the fitted maximal effect; nearly all actives have a fitted effect of over 55% in size
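Heparin (20 uM) drove fibril formation of recombinant tau K18 P301L, 15 uM unlabeled with 0.24 uM Alexa 594 label, for 6 hr at 37 C in 100 mM sodium acetate pH 7. Fluorescence polarization (555/632 nm) read 1 hr after 30 uM ThT.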
Tau fluor counter = counter-screen for tau fibril formation inhibitors; tau K18 P301L (four-repeat tau fragment) Alexa594 fluorescence, heparin fibrillization; Potency, µM (highest dose often 57.7 µM), for the others: at the top dose activity change, negative = decrease; 280,000 compounds, 0.93% hits; AID 1463; further: potency means the concentration at half of the fitted maximal effect; nearly all actives have a fitted effect of over 55% in size
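Human K18 P301L tau (15 uM unlabeled plus 0.24 uM Alexa 594-labeled, final) in 100 mM sodium acetate pH 7 was mixed with compound and 20 uM heparin and incubated 6 hr at 37 C.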
FBPA coupling cs = counter-screen for Giardia aldolase inhibitors: coupling enzyme system | coupling enzyme system counterscreen, AmpLite Red fluorescence | activity change, negative = inhibition, % at 58.2 µM, hits read low | 290,000 compounds, 0.67% hits | AID 2472; in the data active means activity change below about -30%
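Coupling enzymes only (glyceraldehyde-3-phosphate) + compound, at 57.5 uM final, 10 min RT; add substrate/coupling/AmpLite Red mix, 20 min RT; fluorescence ex 525/em 598 nm. Actives flag coupling-system interference.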
The depositor's hits bear a star; [ ] = another dose, or the depositor's remark. Sampled rows, rich in hits. Any-hit rate of the full collection: about 2.7%. Unless noted, the call rests on the fitted dose curve; in most records, active means well fitted curve in the direction sought with a large enough effect; inconclusive means small, poorly fitted or top-dose-only effect, or another doubt; inactive means no such curve, though single readings can be large; an effect the other way counts as inactive or inconclusive. On the % scale 0 is the no-effect control and ±100 the full control effect.

Screening CCN(CC)CCCNC(=O)CCCn1ncn2c(cc3occc32)c1=O returned Tau fibril ThT 0.8%, Tau FP inhib -5.2% and Tau fluor counter -3.2%.
Clc1cnccn1 was read as FBPA coupling cs 0.3.
For O=c1c(-c2cccs2)nc2cncnc2n1-c1ccccc1 the results were FBPA coupling cs 1.1.
`COc1ccc(Nc2nc(-c3sc(C)nc3C)cs2)cc1` gave FBPA coupling cs -6.7.
`Cc1cc(-c2ccc(S(=O)(=O)Nc3ccccc3F)s2)on1` gave Tau fibril ThT -4.2%, Tau FP inhib 2.5% and Tau fluor counter -6.4%.
COc1cc(-c2cc(C(=O)Nc3c(Cl)cc(Cl)cc3Cl)c3ccccc3n2)cc(OC)c1OC was read as Tau fibril ThT -10.1%, Tau FP inhib 2.8%, Tau fluor counter -18.9% and FBPA coupling cs -0.9.
For COC(=O)c1ccc(NC(=O)CCn2cnnn2)cc1 the results were Tau fibril ThT -2.3%, Tau FP inhib -8.2% and Tau fluor counter -0.3%.
For Cc1cc(C)c(NC(=O)Cn2nnc(-c3nc(-c4ccccc4)no3)c2N)c(C)c1 the results were Tau fibril ThT 22.5%, Tau FP inhib 0.6% and Tau fluor counter 17.2%.
Screening O=[N+]([O-])c1ccc(/C=N/NC(=S)Nc2ccc(Cl)cc2Cl)s1 returned Tau fibril ThT inconclusive, Tau FP inhib 6.1%, Tau fluor counter inconclusive and FBPA coupling cs -10.8.
`CCn1nc([N+](=O)[O-])c(C(C#N)c2nc3ccccc3n2C)c(Cl)c1=O` (stereo not drawn) gave Tau fibril ThT 11.2µM*, Tau FP inhib -1.0%, Tau fluor counter inconclusive and FBPA coupling cs -2.3.
`CCN1CCN(c2cc(C)c3cc(NC(=O)c4cccc(Cl)c4)ccc3n2)CC1` gave Tau fibril ThT inconclusive, Tau FP inhib 6.9% and Tau fluor counter 14.1µM*[quencher].
S=c1[nH]nc(-c2ccco2)n1/N=C/C(Cl)=C/c1ccccc1 was read as Tau fibril ThT 14.1µM*, Tau FP inhib inconclusive, Tau fluor counter inconclusive and FBPA coupling cs -2.0.
For Cc1ccc(COc2ccc(-c3cc(C(F)(F)F)n4nc(C)cc4n3)cc2)cc1 the results were Tau fibril ThT -4.7%, Tau FP inhib -4.4% and Tau fluor counter -6.7%.
`OC[C@@H](O)[C@@H](O)CCc1ccccc1` gave Tau fibril ThT -7.4%, Tau FP inhib 9.3%, Tau fluor counter -5.3% and FBPA coupling cs 0.8.
For CC(=O)c1cccc(NS(=O)(=O)c2ccc3[nH]c4c(c3c2)CCCCCC4)c1 the results were Tau fibril ThT -7.4%, Tau FP inhib 4.6% and Tau fluor counter 14.1µM*[quencher].
Screening O=C(C[n+]1ccc(C(=O)N/N=C/c2ccc(Br)cc2)cc1)c1ccccc1 returned Tau fibril ThT 12.6µM*, Tau FP inhib -8.8%, Tau fluor counter inconclusive and FBPA coupling cs -0.2.
For Cc1ccc(C(=O)N/C(=C/c2ccco2)C(=O)NCC2CCCO2)cc1 (stereo not drawn) the results were Tau fibril ThT -4.9%, Tau FP inhib 1.8%, Tau fluor counter -2.5% and FBPA coupling cs 4.0.
Screening CC(C)(C)c1ccc(NC(=O)Nc2ccc(OCC(=O)N3CCOCC3)cc2)cc1 returned Tau fibril ThT -17.6%, Tau FP inhib 19.0%, Tau fluor counter 20µM*[quencher] and FBPA coupling cs 0.0.
COC1=C(OC)C(=O)c2ccccc2C1=O was read as Tau fibril ThT 12.6µM*, Tau FP inhib inconclusive and Tau fluor counter -23.0%.
Screening O=C(C1=C[C@@H]2[C@H]3C(=O)N(c4ccc(Cl)cc4)C(=O)[C@H]3[C@@H](C(=O)c3ccc(Cl)cc3)N2C=C1)c1ccccc1 returned Tau fibril ThT 14.1µM*, Tau FP inhib -19.4%, Tau fluor counter inconclusive and FBPA coupling cs -1.2.
`O=C(N/N=C/c1cn(Cc2ccccc2)c2ccccc12)c1ccncc1` gave Tau fibril ThT inconclusive, Tau FP inhib 14.1%, Tau fluor counter 25.1µM*[quencher] and FBPA coupling cs -0.5.
`CCOCCCNC(=O)c1ccc(-n2c(-c3ccccc3)cc3c2CCC(C)C3)cc1` (stereo not drawn) gave Tau fibril ThT 9.6%, Tau FP inhib 5.01µM* and Tau fluor counter inconclusive.
`Brc1ccc2nc(-c3c[nH]c4ccccc34)cn2c1` gave Tau fibril ThT 10µM*, Tau FP inhib 7.4%, Tau fluor counter inconclusive and FBPA coupling cs -14.2.
CC=CC1=C(C(=O)O)N2C(=O)[C@H](NC(=O)[C@H](N)c3ccc(O)cc3)[C@@H]2SC1 was read as Tau fibril ThT 22.4µM*, Tau FP inhib inconclusive, Tau fluor counter -22.9% and FBPA coupling cs -0.9.
O=C(/C=C/c1c[nH]c2ccccc12)c1cccc2ccccc12 was read as Tau fibril ThT inconclusive, Tau FP inhib inconclusive, Tau fluor counter 6.31µM*[quencher] and FBPA coupling cs -12.2.
Screening CCOP(=O)(OCC)C(C#N)=C1SCN(c2ccc(Cl)cc2)CS1 returned Tau fibril ThT 2µM*, Tau FP inhib inconclusive, Tau fluor counter -24.5% and FBPA coupling cs 1.1.
Screening CCOc1ccc(CNC(=O)C2=Cc3cc(Br)ccc3OC2)cc1OC returned Tau fibril ThT 1.4%, Tau FP inhib -15.2% and Tau fluor counter -25.6%.
Screening Cc1ccc(-c2csc(NC(=O)c3cc([N+](=O)[O-])ccc3N3CCOCC3)n2)cc1 returned Tau fibril ThT -3.0%, Tau FP inhib 4.0%, Tau fluor counter -12.2% and FBPA coupling cs -1.7.
`NC(=O)CSc1oc(-c2cccs2)nc1S(=O)(=O)c1ccc(Br)cc1` gave Tau fibril ThT inconclusive, Tau FP inhib -17.4% and Tau fluor counter inconclusive.
CCCCN(CCCC)CCNC(=O)c1cc(=O)[nH]c2ccc(S(=O)(=O)N3CCCCCC3)cc12 was read as Tau fibril ThT 7.2%, Tau FP inhib 0.9% and Tau fluor counter 1.5%.
Screening O=C(Nc1ccccc1)C(Cc1ccccc1)N1Cc2ccccc2C1=O (stereo not drawn) returned Tau fibril ThT 2.5%, Tau FP inhib inconclusive and Tau fluor counter -2.3%.
For COc1ccc(N2C3=C(CC4=C2CC(C)(C)CC4=O)C(=O)CC(C)(C)C3)cc1 the results were Tau fibril ThT 20µM*, Tau FP inhib inconclusive, Tau fluor counter -21.5% and FBPA coupling cs -48.1*.
Screening CCN1c2ccccc2-c2nc(SCC(=O)NCc3ccccc3)ncc2S1(=O)=O returned Tau fibril ThT 11.1%, Tau FP inhib -11.6% and Tau fluor counter -13.4%.
Screening CC1=C(C(=O)NCc2ccccc2C)C2(CCCCCC2)OC1=O returned Tau fibril ThT 12.3%, Tau FP inhib 5.2% and Tau fluor counter 2.7%.
